Among the data in PubChem BioAssay (NCATS) are activity change, negative = inhibition and Potency values, retold here.

Molecules are shown by their SMILES. Records with an inconclusive call do not appear. Values without a mark were called inactive. Calls of active or inactive are those of the source. Calls come from the whole dose curve; as a rule, active = well fitted curve in the direction sought with a large enough effect; inconclusive = small, poorly fitted or top-dose-only effect, or another doubt; inactive = no such curve, though single readings can be large; an effect the other way counts as inactive or inconclusive. Where a SMILES comes first, the peptide text is derived from it. The star is where a group is joined. Boc = CC(C)(C)OC(=O)*

Test [1] relates to Zika virus NS2B-NS3 protease. In words: Primary screen GU AMC qHTS for Zika virus inhibitors (AID 1347154).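 Note: 0% = no-inhibitor control and -100% = no-enzyme control; nearly all actives have a fitted effect of over 70% in size.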 The procedure, abridged: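 Unlinked Zika NS2B hydrophilic domain/NS3 protease domain noncovalent complex (25 nM final) in 10 mM Tris-HCl pH 8.0, 0.01% Tween 20, with AMC peptide substrate. Fluorescence (ex 340, em 450 nm) change over 15 min, room temperature; percent inhibition fitted to 4-parameter Hill equation.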
On the technique in general: Quantitative high-throughput screening tests each substance at several concentrations.

A short description of test [2]: Primary qHTS for small molecule stabilizers of the endoplasmic reticulum resident proteome: Secreted ER Calcium Modulated Protein (SERCaMP) assay (AID 1508630). Note: % is set by controls: 0 for no effect and ±100 for the full control effect. The gist of the method: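 The SH-SY5Y reporter protocol was run at 3 concentrations up to 38.3 uM (primary) or 11 concentrations (follow-up): 16 h compound, 100 nM thapsigargin for 4 h, then extracellular luciferase luminescence.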

Regarding `CCCCC/C=C\C/C=C\C/C=C\C/C=C\CCCC(=O)O[C@H](COCCCCCCCCCCCCCCCC)COP(=O)([O-])OCC[N+](C)(C)C`, the activity change, negative = inhibition in test [1] was 13.2% [at 6.83 µM]; in test [2], -11.5% [at 3.88 µM].

On to `COc1c(O)cc2oc(-c3ccc(O)cc3)cc(=O)c2c1O`, for which the Potency entry in test [1] and in test [2] was “inactive” throughout.

In the case of `NCCCC[C@@H](N)C(=O)O`, the Potency result in test [1] and in test [2] was “inactive” in each case.

`COC1C(O)C(CO)OC1n1cnc2c(NC3CCCCC3)ncnc21` (configuration not stated): the Potency result in test [1] and in test [2] was “inactive” throughout.

For the compound `C[C@H](CCC(=O)O)C1CC[C@H]2C3CC[C@@H]4C[C@H](O)CC[C@]4(C)C3C[C@H](O)[C@]12C` (some centres not stated), the Potency entry in test [1] and in test [2] was “inactive” each time.

Turning to `CCCCC/C=C\C/C=C\C/C=C\C/C=C\CCCC(=O)O[C@@H](CO)COCCCCCCCCCCCCCCCC`, the activity change, negative = inhibition was 9.81% [at 6.83 µM] in test [1] and -14% [at 3.88 µM] in test [2].

Regarding `N[C@H](C(=O)O)[C@H]1C[C@H]1C(=O)O`, the Potency result in test [1] and in test [2] was “inactive” throughout.

For the compound `CC1=C(C(=O)OC(C)C)[C@@H](c2cccc3nonc23)C([N+](=O)[O-])=C(C)N1`, the Potency entry in test [1] and in test [2] was “inactive” each time.

For the compound `CC(C)OC(=O)c1cn(Cc2c(F)cccc2F)c2sc(-c3ccc(NC(=O)C(C)C)cc3)c(CN(C)Cc3ccccc3)c2c1=O`, the Potency result in test [1] and in test [2] was “inactive” in each case.

On to `NC1=NC2C(N=C(Br)N2[C@@H]2O[C@H]3COP(=O)(O)O[C@@H]3[C@@H]2O)C(=O)N1` (some centres not stated), for which the Potency entry in test [1] and in test [2] was “inactive” throughout.

Turning to `CO[C@H]1C[C@@H]2CC[C@@H](C)[C@@](O)(O2)C(=O)C(=O)N2CCCC[C@H]2C(=O)O[C@H](C(C)C[C@H]2CC[C@@H](O)[C@H](OC)C2)CC(=O)[C@H](C)/C=C(\C)[C@@H](O)[C@@H](OC)C(=O)[C@H](C)C[C@H](C)/C=C/C=C/C=C/1C` (some centres not stated), the Potency result in test [1] and in test [2] was “inactive” each time.

Turning to `C=C1/C(=C\C=C2\CCCC3(C)C2CCC3C(C)/C=C/C(O)C2CC2)CC(O)CC1O` (configuration not stated), the Potency result in test [1] and in test [2] was “inactive” throughout.

For the compound `CC1c2ccccc2CN1CC1=NCCN1` (configuration not stated), the Potency entry in test [1] and in test [2] was “inactive” throughout.

`CCCCCCCCCC(=O)OCC(CO)OC(=O)CCCCCCCCC` (configuration not stated): the activity change, negative = inhibition was 1.45% [at 6.83 µM] in test [1] and -13.4% [at 3.88 µM] in test [2].

Regarding `CCCCC/C=C\C\C=C/C=C/C=C/[C@@H](SC[C@H](N)C(=O)O)[C@@H](O)CCCC(=O)O`, the activity change, negative = inhibition was 5.9% [at 0.59 µM] in test [1] and -5.61% [at 0.478 µM] in test [2].

Regarding `CC(C)C[C@H](NC(=O)[C@H](Cc1ccccc1)NC(=O)CNC(=O)CNC(=O)[C@@H](N)Cc1ccc(O)cc1)C(=O)N[C@@H](CCCN=C(N)N)C(=O)N[C@@H](CCCN=C(N)N)C(=O)N[C@@H](CCC(N)=O)C(=O)N[C@@H](Cc1ccccc1)C(=O)N[C@@H](CCCCN)C(=O)N[C@H](C(=O)N[C@H](C(=O)N[C@H](C(=O)O)[C@@H](C)O)C(C)C)C(C)C`, the activity change, negative = inhibition is 3.02% [at 6.83 µM] in test [1] and -2% [at 3.88 µM] in test [2].

Turning to `Nc1nc2c(ncn2[C@@H]2O[C@H](COP(=O)(O)OP(=O)(O)O)[C@@H](O)[C@H]2O)c(=O)[nH]1`, the Potency entry in test [1] and in test [2] was “inactive” in each case.

Take `Cc1ccc(/C=C2/CNC/C(=C\c3ccc(C)cc3)C2=O)cc1`: the Potency result in test [1] and in test [2] was “inactive” each time.

Take `CCCCCC(=O)/C=C/C=C\CCCCCCCC(=O)O`: the activity change, negative = inhibition was 0.325% [at 0.59 µM] in test [1] and -7.64% [at 0.478 µM] in test [2].

Regarding `CCCCCCCCCCCCCCCCOCC(CO)OC` (configuration not stated), the activity change, negative = inhibition in test [1] is 21.3% [at 6.83 µM]; in test [2], -17.7% [at 3.88 µM].

In the case of `COC(=O)[C@@H](N)CSC/C=C(\C)CC/C=C(\C)CCC=C(C)C`, the Potency entry in test [1] and in test [2] was “inactive” in each case.

For `CC(O)(C(=O)Nc1ccc(S(=O)(=O)c2ccccc2)cc1)C(F)(F)F` (configuration not stated), the Potency result in test [1] and in test [2] was “inactive” each time.

Regarding `Nc1c(S(=O)(=O)O)cc(Nc2ccc(Cl)cc2)c2c1C(=O)c1ccccc1C2=O`, the Potency result in test [1] and in test [2] was “inactive” in each case.

Consider `O=[N+]([O-])c1ccc(CSc2ncnc3c2ncn3C2OC(CO)C(O)C2O)cc1` (configuration not stated), for which the Potency entry in test [1] and in test [2] was “inactive” in each case.

For `Cc1ccccc1N1CCN(S(=O)(=O)CC23CCC(CC2NC(=O)C(N)CCS(C)(=O)=O)C3(C)C)CC1` (configuration not stated), the Potency entry in test [1] and in test [2] was “inactive” in each case.

Regarding `NS(=O)(=O)c1nn2cc(-c3ccccc3)nc2s1`, the Potency result in test [1] and in test [2] was “inactive” throughout.

Consider `C[C@H](N)CCCP(=O)(O)O`, for which the Potency entry in test [1] and in test [2] was “inactive” in each case.

Regarding `C=C1CC2COC(=O)C2(Cc2ccc3ccccc3c2)C1` (configuration not stated), the Potency entry in test [1] and in test [2] was “inactive” each time.

In the case of `CCC(N)(C(=O)O)c1ccc(C(=O)O)cc1` (configuration not stated), the Potency result in test [1] and in test [2] was “inactive” in each case.

In the case of `NCC(O)COc1cccc2ccccc12` (configuration not stated), the Potency result in test [1] and in test [2] was “inactive” throughout.

For the compound `C=NCc1cc2c(OC[C@@H](O)CNC(C)(C)C)cccc2[nH]1`, the Potency result in test [1] and in test [2] was “inactive” in each case.

Turning to `CC(N)CCCP(=O)(O)O` (configuration not stated), the Potency entry in test [1] and in test [2] was “inactive” each time.

Turning to `CCCCC[C@H](O)/C=C/[C@@H]1[C@@H](CC(=O)CCCCC(=O)O)[C@@H](O)C[C@H]1O`, the activity change, negative = inhibition in test [1] was 7.57% [at 6.83 µM]; in test [2] it was 35.8% [at 3.88 µM].

On to `CCCCC[C@H](O)/C=C/C=C\CCCCCCCC(=O)O`, for which the Potency entry in test [1] and in test [2] was “inactive” each time.

Consider `CC(C)[C@H](NC(=O)CNC(=O)OC(C)(C)C)C(=O)N[C@H](C=O)C(C)C` (Boc-Gly-Val-Val-aldehyde), for which the Potency entry in test [1] and in test [2] was “inactive” throughout.

As for `CC(C)ON(CC(=O)NO)S(=O)(=O)c1ccc(-c2ccccc2)cc1`, the Potency entry in test [1] and in test [2] was “inactive” in each case.

With `CCCCCCCCCCCCCCCC(=O)OCC(COP(=O)(O)O)OC(=O)CCCCCCCCCCCCCCC` (configuration not stated), the figures for the activity change, negative = inhibition in test [1] and in test [2] were 13.2% [at 6.83 µM] and -28.1% [at 3.88 µM], respectively.

Take `Nc1ncnc2c1ncn2C1O[C@H](COP(=O)(O)O)[C@@H](O)[C@H]1O` (some centres not stated): the Potency result in test [1] and in test [2] was “inactive” in each case.

With `C[N+]1(Cc2ccccc2)CCC(C(=O)OCC2CCCC2)CC1` (configuration not stated), the Potency result in test [1] and in test [2] was “inactive” each time.

With `CSCC[C@H](NC(=O)[C@H](Cc1ccccc1)NC[C@@H](NC[C@@H](N)CS)C(C)C)C(=O)O`, the Potency entry in test [1] and in test [2] was “inactive” in each case.

As to `COc1ccc2[nH]cc(CCO)c2c1`, the Potency result in test [1] and in test [2] was “inactive” throughout.

For `CC(C)C(NS(=O)(=O)c1ccc(-c2ccc(Br)cc2)cc1)C(=O)O` (configuration not stated), the Potency entry in test [1] and in test [2] was “inactive” each time.

In the case of `COC(=O)/C=C/c1cc(O)ccc1O`, the Potency entry in test [1] and in test [2] was “inactive” each time.

Regarding `C/C(O)=C1\C(=O)[C@@H]2[C@H]3c4c[nH]c5cccc(c45)C[C@H]3C(C)(C)N2C1=O`, the Potency result in test [1] and in test [2] was “inactive” each time.

Regarding `CC(N)(C(=O)O)c1ccc(-c2nn[nH]n2)cc1` (configuration not stated), the Potency result in test [1] and in test [2] was “inactive” in each case.

As for `C[C@]12CC[C@@H](O)C[C@@H]1CC[C@@H]1[C@@H]2CC[C@]2(C)C=CC[C@@H]12`, the Potency result in test [1] and in test [2] was “inactive” throughout.
